Results published in PubChem BioAssay AID602163 (The Scripps Research Institute Molecular Screening Center, 2012).
The campaign covered roughly 360,000 compounds. About 1,100 (0.31%) were called active. The sample as a whole holds a higher share of actives than the screen did. Values without a mark were called inactive. Cut-off read from the data, not from the text of the source: active = activation above about 7.5%; inactive = the rest.

System: Methionine sulfoxide reductase A (Bos taurus)
Assay: activation of methionine sulfoxide reductase A – biochemical, absorbance, bovine, HTS, primary screen (AID 602163);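 note: 0% = vehicle and 100% = reference activator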
Details: purified bovine MsrA, absorbance read-out; at 10.6 µM; stronger effect = higher value

Point of comparison: `C/C=C/C(=O)OCC(=O)Nc1ccc(F)cc1Cl`, activation -7.53%. Against it:
- CCOC(=O)C1CCN(C(=O)C2CCN(S(=O)(=O)c3c(C)noc3C)CC2)CC1 — higher, -0.14%
- O=C1[C@@H]2C(Cc3ccc(O)cc3)NC3(C(=O)Nc4ccc(F)cc43)[C@@H]2C(=O)N1c1ccc(F)cc1 (stereo partly drawn) — higher, -1.38%
- COc1ccc([C@H]2N[C@]3(CCCN(CC4CCCCC4)C3=O)[C@H]3C(=O)N(C)C(=O)[C@@H]23)cc1 — higher, -4.49%
- CCOc1ccccc1NC(=O)C1CCCN(C(=O)Nc2ccccc2)C1 (stereo not drawn) — higher, -2.87%
- Nn1c(SCC(=O)Nc2ccc3c(c2)CCC3)nnc1C1CC1 — higher, 0.99%
- CCCN(CC(=O)Nc1ccccc1C)C(=O)c1cc(=O)[nH]c2ccccc12 — lower, -8.69%
- CC1CCc2[nH]c3ccc(C(=O)N(C)CC(=O)Nc4cccc(F)c4)cc3c2C1 (stereo not drawn) — higher, -0.36%
- COCC(=O)Nc1c(I)c(C(=O)NCC(O)CO)c(I)c(C(=O)N(C)CC(O)CO)c1I (stereo not drawn) — higher, -1.2%
- NC(=O)NCCCC(=O)O — higher, 5.76%
- COc1ccc(OC)c(NC(=O)COC(=O)Cc2ccsc2)c1 — higher, -3.82%
- S=c1nccc(-c2cc(Cl)sc2Cl)[nH]1 — lower, -10.9%
- CC[C@]1(O)C[C@@H]2CN(CCc3c([nH]c4ccccc34)[C@@](C(=O)OC)(c3cc4c(cc3OC)N(C)[C@H]3[C@@](O)(C(=O)OC)[C@H](OC(C)=O)[C@]5(CC)C=CCN6CC[C@]43[C@@H]65)C2)C1 — higher, -0.23%
- CCOc1ccc2[nH]c(=O)c(CN(CCCO)C(C)=O)cc2c1 — higher, -0.13%
- Nc1ccc2[nH]c(=S)sc2c1 — higher, 0.61%
- Cn1c(CCCOc2ccc(Cl)cc2Cl)n[nH]c1=S — higher, -3.29%
- COC(=O)c1ccc(NC(=O)CSc2nnc(Cc3cccn3C)n2-c2ccc(F)cc2)cc1 — higher, -0.87%
- COc1ccccc1NC(=O)CSc1nnc(Cc2cccn2C)n1-c1ccc(F)cc1 — higher, -0.41%
- CCn1c(C)nc2c1C(=O)c1ccccc1C2=O — higher, 6.51%
- O=C(Nc1ccc(S(=O)(=O)Nc2ncccn2)cc1)C12CC3CC(CC(C3)C1)C2 — higher, -5.78%
- Cc1cc(OC(C)C(=O)Nc2ccc(S(=O)(=O)Nc3onc(C)c3C)cc2)cc(C)c1Cl (stereo not drawn) — higher, -4.68%
- COc1cc(C(=O)OCC(=O)NC23CC4CC(CC(C4)C2)C3)cc(OC)c1OC — higher, -1.08%
- COc1ccc(S(=O)(=O)N2CCOCC2)cc1NC(=O)CC1CC2CCC1C2 (stereo not drawn) — higher, -3.8%
- CCN(CC(=O)Nc1ccccc1OC)C(=O)Cn1cnc2ccccc2c1=O — higher, -6.89%
- CN(/C(=N/S(=O)(=O)c1cccs1)c1ccccc1)c1ccc(O)cc1 — higher, -3.66%
- Brc1ccc(-c2n(-c3ccccn3)c3ccccc3[n+]2-c2ccccn2)cc1 — higher, -3.31%
- CCn1c(SCC(=O)Nc2cc(C)ccc2C)nnc1-c1cnccn1 — lower, -14%
- CCOC(=O)Cc1csc(NC(=O)CSc2nnc(-c3cccnc3)n2Cc2ccco2)n1 — higher, -2.57%
- CN(C(=O)c1cccc(NC(=O)Cc2ccc(NC(=O)C3CCCN(C(=O)C4CCCC4)C3)cc2)c1)C1CCC1 (stereo not drawn) — higher, -1.96%
- CN(C(=O)c1cccc(NC(=O)Cc2ccc(NC(=O)C3CCCN(C(=O)C4CC4)C3)cc2)c1)C1CC1 (stereo not drawn) — higher, -5.02%
- C=C(C)C(=O)O[C@H]1C/C(C)=C\C(=O)/C=C(\C)[C@H](O)[C@@H]2OC(=O)C(=C)[C@@H]21 — higher, -5.09%
- COCc1cccc(-c2csc(C(O)c3ccc(F)cc3)n2)c1 (stereo not drawn) — higher, -2.06%
- CSc1ccc(CN(C)CC(=O)NCc2ccc(F)cc2)cc1 — higher, -2.54%
- COc1cc(OC)cc(-c2c(C#Cc3ccsc3)c3cc(-c4ccc(SC)cc4)ccc3n2C)c1 — higher, -0.65%
- c1ccc(CN=C2Nc3ccccc3CS2)nc1 — higher, -3.81%
- COc1cc(F)c(C2=CC(=O)CC(C)(C)C2)cc1F — higher, -3.81%
- O=C(COC(=O)CSc1nnc(-c2ccc(Cl)cc2)o1)Nc1cc(Cl)cc(Cl)c1 — higher, -3.64%
- CC(NS(=O)(=O)c1ccccc1)c1n[nH]c(=S)n1-c1ccccc1 (stereo not drawn) — higher, -0.57%
- Cc1ccc(C(=O)COC(=O)CCN2C(=O)C3C4CC(C(Br)C4Br)C3C2=O)cc1 (stereo not drawn) — higher, -3.01%
- O=C(c1ccco1)N1CCN(C(=S)Nc2cc(F)cc(F)c2)CC1 — higher, -6.94%
- O=C(c1ccco1)N1CCN(CCOc2ccccc2)CC1 — higher, -3.77%
- Cn1c(=O)c2[nH]c(NCC3CCCO3)nc2n(-c2ccccc2)c1=O (stereo not drawn) — higher, -0.78%
- Cc1cccc(NC(=O)CSc2nnc(CCCCCNC(=O)OC(C)(C)C)o2)c1C — higher, -0.45%
- O=C(O)CC(CC(=O)N1CCOCC1)c1ccccc1 (stereo not drawn) — higher, -2.3%
- CC1=NN(C(=O)Cc2ccc(C)cc2)C(O)(c2cccnc2)C1 (stereo not drawn) — higher, 0.86%
- COc1ccc(NC(=O)NCc2ccc3c(c2)OCO3)c(OC)c1 — higher, -3.53%
- COc1ccccc1-n1c(C)nc2cc(C(=O)NCc3ccc4c(c3)OCO4)ccc21 — higher, -1.98%
- CCOC(=O)C1CCN(C(=O)c2cccc(S(=O)(=O)N(CC)c3ccccc3)c2)CC1 — lower, -8.63%
- COc1ccccc1NC(=O)CCN1CCN(c2ccc(Cl)cc2)CC1 — higher, -3.09%
- O=C(CN1CCN(c2ccc(O)cc2)CC1)Nc1ccc(-c2ccccc2)cc1 — higher, -3.19%
- O=C(Nc1ccccc1)c1nnsc1S(=O)(=O)c1ccc(Cl)cc1 — lower, -11.8%
- O=c1[nH]snc1-c1c(Cl)cccc1Cl — higher, -0.32%
- CCC(C)N1C(=O)S/C(=C/c2ccc(Sc3nc4ccccc4[nH]3)o2)C1=O (stereo not drawn) — higher, -7.08%
- Nc1cc(OC(=O)c2ccccc2Br)nn1S(=O)(=O)c1ccccc1 — higher, -3.8%
- Cc1ccc(S(=O)(=O)N2CCC(C(=O)N3CCCCCCC3)CC2)cc1 — higher, -4.45%
- CCN(CC)C(=O)Cn1cc(S(=O)(=O)CC(=O)NCc2ccc3c(c2)OCO3)c2ccccc21 — higher, -1.14%
- O=C1Oc2ccccc2C(=O)/C1=C/c1ccccc1O — higher, -0.91%
- COc1ccccc1NC(=O)C1CCCN1S(=O)(=O)c1ccc(Cl)cc1 (stereo not drawn) — lower, -9.31%
- O=C(OCC(=O)N1CCc2ccccc21)C1CCCN1S(=O)(=O)c1ccc(Cl)cc1 (stereo not drawn) — higher, -1.01%
- O=C(Nc1ccc2c(c1)C(=O)OC2)Nc1cccc2ccccc12 — higher, -5.72%
- CC1Oc2ccccc2N(Cc2cccnc2)C1=O (stereo not drawn) — higher, -2.41%
- CC(C)Cn1cnc2c(SCc3ccc(Cl)cc3)nc(N)nc21 — higher, -1.84%
- CCCCNC(=O)C1(c2ccc(OC)cc2)CCOCC1 — higher, 2.44%
- CCCCNC(=O)OCCSCCS(=O)(=O)c1ccc(Cl)cc1 — higher, -0.48%
- Cc1cccc(-n2cnc(C(=O)NNC(=S)Nc3ccccc3)c2)n1 — higher, -2.6%
- COc1ccc(S(=O)(=O)NC(=O)C2(C)CCN2C(=O)COc2ccc(Cl)cc2)cc1 (stereo not drawn) — higher, -2.84%
- C=CCn1c(SCC(=O)/C(C#N)=C(\C)N)nc2sc(C)c(C)c2c1=O — lower, -12.1%
- CCc1cc2c(=O)n(-c3ccccc3)c(SCC(=O)O)nc2s1 — higher, -3.91%
- COc1cc(C)nc(N2CCCC(C(=O)NCC(C)C)C2)n1 (stereo not drawn) — lower, -8.78%
- CCOc1ccc2nc(N3CCCN(C(=O)Nc4ccccc4C)CC3)c(C#N)cc2c1 — higher, -1.05%
- COc1ccc2cc(C(=O)C3CCCN(C(=O)c4sc(C)nc4C)C3)ccc2c1 (stereo not drawn) — higher, -0.96%

With `CCCN(CC(=O)Nc1ccccc1C)C(=O)c1ccc2[nH]c3c(c2c1)CC(C)CC3` (stereo not drawn) the activation was 17.2% (active).
For `CC(=O)N(O)CCCCCNC(=O)CCC(=O)N(O)CCCCCNC(=O)CCC(=O)N(O)CCCCCNC(=O)CCC(=O)O`, the activation was 8.82% (active).
In the case of `CCOc1ccc2[nH]c(=S)sc2c1`, the activation was 8.43% (active).
In the case of `Cc1ccc(C)c(NC(=O)CSc2nnc(Cc3cccn3C)n2-c2ccc(F)cc2)c1`, the activation was 9.61% (active).
For `Cc1noc(NS(=O)(=O)c2ccc(NC(=O)C34CCC(CC3)C4)cc2)c1C`, the activation was 7.83% (active).
For `CCN(CC(=O)Nc1ccccc1OC)C(=O)CC1CC2CCC1C2` (stereo not drawn), the activation was 7.82% (active).
`CCc1ccc(NC(=O)CSc2nnc(-c3cnccn3)n2Cc2ccco2)cc1` was tested, and the activation was 10.3% (active).
`O=C(Cc1ccc(NC(=O)C2CCCN(C(=O)C3CCCCC3)C2)cc1)Nc1cccc(C(=O)N2CCCCC2)c1` (stereo not drawn) was tested, and the activation was 8.7% (active).
In the case of `CN1c2ccc(C=O)c3c(C=O)ccc(c23)N(C)C1(C)C`, the activation was 9.27% (active).
In the case of `O=C(c1ccco1)N1CCN(Cc2cccc(C(F)(F)F)c2)CC1`, the activation was 7.76% (active).
For `COc1cc(OC)c(C(=O)NCc2ccc3c(c2)OCO3)cc1OC`, the activation was 9.15% (active).
`O=C(CCN1CCN(c2ccccc2)CC1)NNC(=S)Nc1ccccc1` was tested, and the activation was 12.7% (active).
For `Cc1ccc(S(=O)(=O)n2nc(OC(=O)C(C)(C)C)cc2N)cc1`, the activation was 19.7% (active).
With `NC(=O)COc1ccc(/C=N/NC(=O)C2CCCN2S(=O)(=O)c2ccc(Cl)cc2)cc1` (stereo not drawn) the activation was 8.7% (active).
For `CCCCNC(=O)OC(C)CNC(=O)OC` (stereo not drawn), the activation was 8.8% (active).
For `C=CCn1c(SCC(=O)c2c(N)n(C)c(=O)n(C)c2=O)nc2sc(CC)cc2c1=O`, the activation was 8.63% (active).
`COc1ccc2nc(N3CCCC(O)C3)c(C#N)cc2c1` (stereo not drawn) was tested, and the activation was 19.6% (active).
